Screening results deposited in PubChem BioAssay by National Center for Advancing Translational Sciences (NCATS).
An excerpt weighted towards active compounds, which were near 0.52% of everything screened.
Vif-A3G inh = blocks the Vif interaction with human APOBEC3G | Q9HC16 | HeLa A3G-eYFP + Vif (tagged APOBEC3G with the HIV-1 protein that degrades it), YFP fluorescence, overnight | Potency, µM (top dose mostly 46.1 µM), for inactives: at the highest dose activity, negative = active, hits mostly inhibitors | 410,000 tested, 0.076% active; further: on the % scale 0 is the no-effect control and ±100 the full control effect; nearly all actives have a fitted effect of over 60% in size
Target sequence (Q9HC16 whole entry, looked up): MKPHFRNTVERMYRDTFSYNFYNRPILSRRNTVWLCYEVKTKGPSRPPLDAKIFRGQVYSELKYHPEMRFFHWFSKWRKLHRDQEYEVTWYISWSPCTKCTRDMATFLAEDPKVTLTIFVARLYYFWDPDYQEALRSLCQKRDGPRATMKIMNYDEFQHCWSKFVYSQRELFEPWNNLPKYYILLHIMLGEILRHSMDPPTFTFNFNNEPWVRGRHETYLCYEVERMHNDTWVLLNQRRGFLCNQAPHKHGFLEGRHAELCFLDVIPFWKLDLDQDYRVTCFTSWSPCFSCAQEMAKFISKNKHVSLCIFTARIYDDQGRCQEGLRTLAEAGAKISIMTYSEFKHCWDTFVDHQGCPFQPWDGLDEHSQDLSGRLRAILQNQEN
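Read-out is eYFP fluorescence (Ex 488/Em 500-530) from Vif-expressing HeLa A3G-eYFP cells; more signal means A3G escaped Vif-mediated degradation. Cells plated overnight, compound pinned in, incubated overnight at 37 deg C.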
PINK1 expr mod = PINK1 expression modulation. PINK1 immunofluorescence, high-content cytometry, 24 h. AID 624263. 410,000 tested, 0.2% active. Potency, µM (highest dose often 76.6 µM), without a hit: top-dose activation (PINK1 increase), usual class: activators; active means well fitted activation curve with a large enough effect; inconclusive means small, poorly fitted or top-dose-only effect; cell line not stated here; further: % of control where 0% means no effect; nearly all actives have a fitted effect of over 65% in size
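PINK1 protein level read as immunofluorescence by microplate cytometer in a fixed, stained stable cell line after 24 h exposure to five compound concentrations, with CCCP as control.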
Epigenetic reg = regulators of epigenetic silencing causing reporter derepression in mouse cells; murine LDR cells, GFP reporter derepression, 30 h; Potency, µM (doses to about 53.9 µM), without a hit: at the top dose GFP activation, actives largely listed as activators; 280,000 tested, 0.2% active; further: % of control where 0% means no effect; nearly all actives have a fitted effect of over 60% in size
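Murine LDR cells carrying a silenced, genomically integrated CMV-driven GFP reporter were exposed to compound for 30 hours at 37 C. After PBS washes, GFP-positive cells (20–120 um objects) were counted by laser-scanning microplate cytometry.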
Vif-APOBEC3F blk = inhibitors of Vif-A3F interaction; Potency, µM (top dose mostly 46.1 µM), for inactives: top-dose activity, negative = active; 390,000 tested, 0.2% active; HeLa A3F-eYFP + Vif (tagged APOBEC3F with the HIV-1 protein that degrades it), YFP fluorescence increase; further: % of control where 0% means no effect; nearly all actives have a fitted effect of over 65% in size
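HeLa cells stably expressing A3F-eYFP plus Vif, plated and incubated overnight at 37 deg C, then exposed to compounds overnight at 37 deg C. Blocked degradation read as raised yellow fluorescence (Ex 488/Em 500-530).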
Active calls of the source: *; ? = inconclusive; · = not tested or not shown; [ ] = dose if it differs, or a comment. Unless noted, the call rests on the fitted dose curve; in most records, active means well fitted curve in the direction sought with a large enough effect; inconclusive means small, poorly fitted or top-dose-only effect, or another doubt; inactive means no such curve, though single readings can be large; an effect the other way counts as inactive or inconclusive. Potency means the concentration at half of the fitted maximal effect.

SMILES	Vif-A3G inh	PINK1 expr mod	Epigenetic reg	Vif-APOBEC3F blk
N#C/C(=C/c1ccc(N2CCCCC2)cc1)c1cccc(F)c1	-5.4%	?	2.0%	7.0%
CCOC(=O)C1CCCN(C(=O)c2cnn(-c3nccc(-c4cc(C)sc4C)n3)c2C)C1 (stereo unspecified)	·	0.4%	·	·
Cn1ccc(C(=O)NCC2CCC3(CCN(Cc4ccc(F)cc4F)CC3)O2)n1 (stereo unspecified)	·	-0.5%	·	·
CC(=O)N1CCc2c(sc(NC(=O)c3ccc([N+](=O)[O-])o3)c2C#N)C1	-20.3%	-1.2%	11.2µM*	-16.6%
OCCN1CCN(Cc2ccc3c(c2)CN(Cc2cc4ccccc4o2)CCO3)CC1	·	-0.6%	·	·
CCN1CCc2c(sc(-n3cccc3)c2C(C)NC(=O)Nc2ccc(C(=O)OC)cc2)C1 (stereo unspecified)	?	4.5%	8.2%	22.4µM*
COc1ccc(C2c3ccc(O)cc3Oc3ncn4nc(-c5ccccn5)nc4c32)cc1OC (stereo unspecified)	-2.1%	7.6%	0.1%	-17.4%
CC1CCN(S(=O)(=O)c2ccc3nc(Nc4cccc(F)c4)ccc3c2)CC1	-13.1%	15.8µM*	4.1%	?
CC(C)N1CCc2c(sc(NC(=O)c3cc(-c4cccs4)nc4ccccc34)c2C(N)=O)C1	7.08µM*	0.6%	17.8µM*	?
COc1cccc(CNc2ncnc3sc(C(=O)N4CC5CCC4C5)c(C)c23)c1OC (stereo unspecified)	·	-0.6%	·	·
CCOCc1cc(CN2CCN(c3cccc(Cl)c3)CC2)c(O)c2ncccc12	3.6%	1.6%	3.55µM*	3.0%
COc1cnc(-c2ccccn2)nc1Oc1ccc(F)cc1F	-1.3%	-1.4%	-0.5%	11.2µM*
CCOC(=O)Nc1ccc2c3c(cccc13)-c1ccccc1-2	?	3.5%	·	3.55µM*
Cn1cnnc1Sc1nc2ccccc2nc1NS(=O)(=O)c1ccccc1	-1.5%	-1.6%[38.3 µM]	1.5%	?
COC(=O)c1ccccc1-c1cc(C)cc2c1OC(CNC(=O)c1ccn(C)n1)C2 (stereo unspecified)	·	0.5%	·	·
CCn1ccnc1CN1CCCC(C(=O)c2ccc3cc(OC)ccc3c2)C1 (stereo unspecified)	-0.2%	5.3%	0.0%	?
NS(=O)(=O)c1ccc(-c2ccc(/C=N/NC(=O)c3ccc([N+](=O)[O-])cc3)o2)cc1	-2.5%	39.8µM*	14.4%	?
COc1cc(/C=C2/SC(=S)N(CC3CCCO3)C2=O)ccc1O (stereo unspecified)	4.8%	5.6%	3.1%	31.6µM*
Cc1ccc[n+](CC2OCc3ccccc3CO2)c1	3.9%	-0.1%	-1.0%	6.8%
COc1cc(OC)c(OC)cc1CN1CCCC(n2cc(C(=O)N3CCCCC3)nn2)C1 (stereo unspecified)	·	0.7%	·	·
CN(C)c1nc2cc(Cl)ccc2cc1CN(Cc1ccc2c(c1)OCO2)C(=O)c1ccoc1	·	3.0%	·	·
O=C1CC(N(CCc2ccccc2)C(=S)Nc2ccccc2)C(=O)N1c1ccccc1 (stereo unspecified)	-15.2%	25.1µM*	1.0%	?
C[C@]12CCC[C@H](O1)c1c(cc3c(c1O)C(=O)c1c(O)cc(O)cc1C3=O)O2	5.62µM*	?	·	8.91µM*
CCOC(=O)c1c(NC(=O)CSc2nc3ccc(OC)cc3[nH]2)sc2c1CC(C)(C)NC2(C)C	?	-1.4%	·	25.1µM*
CCN(CC)S(=O)(=O)c1ccc(N2CCCCC2)c(NC(=O)/C(C#N)=C/c2ccc(OC)cc2)c1	0.0%	-0.8%	2.2%	-1.3%
SMILES	Vif-A3G inh	PINK1 expr mod	Epigenetic reg	Vif-APOBEC3F blk
COc1ccc(-n2c(O)c(/C=N/NS(=O)(=O)c3ccc(C)c([N+](=O)[O-])c3)c3ccccc3c2=O)cc1OC	3.55µM*	3.5%	4.6%	12.6µM*
COc1ccc(-c2cc(C(F)(F)F)c3c(n2)sc2c(O)cc(=O)[nH]c23)c(OC)c1	-27.9%	-0.9%	11.2µM*	?
Cc1ccc(OCC(=O)N/N=C\c2ccc(C)o2)c([N+](=O)[O-])c1	?	44.7µM*	2.2%	?
COc1cc(=O)n2c(c1C(=O)N(C)Cc1nonc1C)CCN(Cc1c(F)cccc1F)CC2	·	1.0%	·	·
CC(C)N1CCc2c(sc(NC(=O)c3ccc(S(=O)(=O)N4CCc5ccccc54)cc3)c2C(N)=O)C1	20µM*	-1.3%	?	6.31µM*
CCOC(=O)c1c(-c2ccc(OC)cc2)csc1/N=C/C1C(=O)CCCC1=O	?	?	?	25.1µM*
CCOC(=O)Cn1c(=NC(=O)c2ccc([N+](=O)[O-])s2)sc2ccccc21	-0.5%	25.1µM*	?	?
Cc1cccnc1-c1cccc2c1OC(CNC(=O)/C=C/c1cccs1)C2 (stereo unspecified)	·	2.5%	·	·
OC(c1cccnc1)c1ccc2c(c1)CN(Cc1cn(-c3ccccc3)nc1-c1ccccc1)CCO2 (stereo unspecified)	·	-0.1%	·	·
